{"source": "ChEMBL document CHEMBL1157539", "about": "“Thousands of chemical starting points for antimalarial lead identification” (Nature, 2010)"}
{"tested_on": "Plasmodium falciparum", "assay": "GSK_TCMDC: Inhibition of Plasmodium falciparum 3D7 in whole red blood cells, using parasite LDH activity as an index of growth. Test compounds present at 2uM", "format": "functional", "units": {"Inhibition": "%"}}
{"molecule": "Cc1nnc2c(NC(=O)NC(C)C)cc3cc(-c4ccc(CN5CCCCC5)cc4)ccc3n12", "Inhibition": 87}
{"molecule": "CC(C)(CNCc1ccc(F)c(F)c1)c1nc(-c2ccc(Cl)c(O)c2)c(-c2ccncc2)[nH]1.Cl", "Inhibition": 100}
{"molecule": "CCOc1cc(C(=O)Nc2ccc3nc(N(CC)CC)cc(C)c3c2)cc(OCC)c1OCC", "Inhibition": 98}
{"molecule": "Cl.Cn1nc(C(F)(F)F)cc1-c1ccc(C(=O)Nc2ccc3c(c2)CNCC3(C)C)s1", "Inhibition": 88}
{"tested_on": "Plasmodium falciparum", "assay": "GSK_TCMDC: Inhibition of Plasmodium falciparum Dd2 in whole red blood cells, using parasite LDH activity as an index of growth. Test compounds present at 2uM", "format": "functional", "units": {"Inhibition": "%"}}
{"molecule": "FC(F)(F)c1ccc2[nH]c(-c3cccc(-c4ccc(CNCCN5CCNCC5)cc4)c3)nc2c1.O=C(O)C(F)(F)F", "Inhibition": 0}
{"molecule": "CCCCCCN1CCC(NCc2ccc(CN(C)C)cc2)CC1.O=C(O)C(F)(F)F", "Inhibition": 26}
{"molecule": "O=C(O)C(F)(F)F.O=S(=O)(NCCN1CCCC1)c1cccc(-c2ccc(CNC3Cc4ccccc4C3)cc2)c1", "Inhibition": 74}
{"molecule": "CC(C)NC[C@@H](O)[C@H](Cc1ccccc1)NC(=O)c1cc2c3c(c1)c(C(C)C)cn3CCS(=O)(=O)N2C.O=CO", "Inhibition": 99}
{"molecule": "Cc1cc(C2NC(=O)c3ccccc3N2)c(C)n1-c1ccc2c(c1)OCO2", "note": "(stereo unspecified)", "Inhibition": 85}
{"molecule": "O=c1c2ccccc2[nH]c2nc3ccccc3c(Nc3ccccc3)c12", "Inhibition": 97}
{"molecule": "O=C(Nc1ccsc1)Nc1cccc(-c2cccc(-c3nc4cc(C(F)(F)F)ccc4[nH]3)c2)c1", "Inhibition": 100}
{"molecule": "O=C(NC1CCN(c2ccc(F)cc2[N+](=O)[O-])CC1)c1cccs1", "Inhibition": 91}
{"molecule": "O=C(NCc1cccc(CN2CCOCC2)c1)c1cc(Br)cc(N2CCN(c3ccncc3)CC2)c1.O=C(O)C(F)(F)F", "Inhibition": 29}
{"molecule": "CS(=O)(=O)n1c(CN2CCN(c3ncc(C(F)(F)F)cc3Cl)CC2)nc2ccccc21", "Inhibition": 59}
{"molecule": "O=C(NCc1cccc(C(F)(F)F)c1)C1CCCN(C(=O)c2ccc(O)c(-c3ccc(Cl)c(Cl)c3)c2)C1", "note": "(stereo unspecified)", "Inhibition": 32}
{"molecule": "COc1ccc(CCn2c(=N)c(C(=O)NCc3cccnc3)cc3c(=O)n4cccc(C)c4nc32)cc1", "Inhibition": 12}
{"molecule": "C=CCNS(=O)(=O)c1ccc(NC(=O)C(C)Oc2ccc([N+](=O)[O-])cc2)cc1", "note": "(stereo unspecified)", "Inhibition": 100}
{"molecule": "CCc1cn2c3c(cc(C(=O)N[C@@H](Cc4cccc(Cl)c4)[C@H](O)CNC4CCCCC4)cc13)N(C)S(=O)(=O)CC2.O=CO", "Inhibition": 98}
{"molecule": "N#Cc1ccc(NC(=O)Nc2ccc(OC(F)(F)F)cc2)cc1", "Inhibition": 91}
{"molecule": "O=C(O)C(F)(F)F.c1cc(-c2ccc(CNCCCn3ccnc3)cc2)cc(-c2nc3ccccc3[nH]2)c1", "Inhibition": 100}
{"molecule": "O=[N+]([O-])c1ccc2c(c1)c1ccccc1n2Cc1ccccc1O", "Inhibition": 84}
{"molecule": "CCN(CC)CCOc1ccc(Nc2ncc3cc(-c4c(Cl)cccc4Cl)c(=O)n(C)c3n2)cc1", "note": "[PD-0166285]", "Inhibition": 91}
{"molecule": "Cc1cccc2nc(-c3cccc(-c4ccc(CNCc5ccccc5)cc4)c3)[nH]c12.O=C(O)C(F)(F)F", "Inhibition": 100}
{"molecule": "CN1CCN(CCCN(C(=O)Nc2cc(C(F)(F)F)cc(C(F)(F)F)c2)c2ccccc2Cc2ccccc2)CC1", "Inhibition": 92}
{"molecule": "Cc1cc(N2CCCC2)nc(Nc2ccc(NC(=O)C(C)(C)C)cc2)n1", "Inhibition": 15}
{"molecule": "O=C(CCc1c[nH]cn1)Nc1cccc(-c2ccc(-c3nc4cc(F)ccc4[nH]3)s2)c1", "Inhibition": 69}
{"molecule": "CCNc1cc(C(=O)N[C@@H](Cc2ccccc2)[C@H](O)CN[C@@H](C)c2cccc(OC)c2)cc(N2CCCC2=O)c1.O=CO", "Inhibition": 65}
{"molecule": "OC(CNCc1ccccc1OCc1ccccc1)c1cc(C(F)(F)F)cc(C(F)(F)F)c1", "note": "(stereo unspecified)", "Inhibition": 99}
{"molecule": "COc1ccc(C=NN=c2cc(C)[nH]c3ccccc23)cc1OC", "Inhibition": 8}
{"molecule": "COc1ccc(-c2ccc(CNCc3ccc(F)cc3)cc2)cc1S(=O)(=O)NCCN1CCCC1.O=C(O)C(F)(F)F", "Inhibition": 33}
{"molecule": "O=C(Nc1cccc(C(F)(F)F)c1)NC1CCN(c2ccnc3ccccc23)CC1.O=C(O)C(F)(F)F", "Inhibition": 43}
{"molecule": "CCCCN(CCCC)C(=N)c1cccc2c1CCCC2.Cl", "Inhibition": 9}
{"molecule": "CNC(=O)CSc1nnc(-c2ccc(C)cc2)c(-c2ccc(C)cc2)n1", "Inhibition": 49}
{"molecule": "CCN1CCN(c2cc(C)c3cc(NC(=O)c4ccc(OC)c([N+](=O)[O-])c4)ccc3n2)CC1", "Inhibition": 93}
{"molecule": "Cc1cc(-c2ccc(NC(=O)N3CCc4cc(Br)c(N5CCN(C)CC5)cc43)cc2)cc(C)n1", "Inhibition": 4}
{"molecule": "O=C(/C=C/c1ccc(C(F)(F)F)cc1)NCCCCCN1CCCN(C(=O)Nc2ccc(Cl)c(Cl)c2)CC1", "Inhibition": 17}
